Among the data in PubChem BioAssay AID689 (Sanford-Burnham Center for Chemical Genomics, 2007) are inhibition values, retold here.

In all, about 62,000 compounds went through this assay and about 80 (0.1%) were called active. The list is a sample of the results. Results with a measured potency or affinity are listed apart. Unmarked numbers belong to inactive results. No rule for the calls is given here.

In the test the target is Ephrin type-A receptor 4 (Mus musculus) (UniProt Q03137). Kind of test: inhibitors of EphA4 binding to KYL peptide, primary screen, biochemical, colorimetric, mouse EphA4 (AID 689). Particulars: EphA4-AP binding to KYL peptide, pNPP A405, at 10 µM, stronger effect = higher value.
Ephrin type-A receptor 4 (Mus musculus), sequence (Q03137 whole entry, looked up): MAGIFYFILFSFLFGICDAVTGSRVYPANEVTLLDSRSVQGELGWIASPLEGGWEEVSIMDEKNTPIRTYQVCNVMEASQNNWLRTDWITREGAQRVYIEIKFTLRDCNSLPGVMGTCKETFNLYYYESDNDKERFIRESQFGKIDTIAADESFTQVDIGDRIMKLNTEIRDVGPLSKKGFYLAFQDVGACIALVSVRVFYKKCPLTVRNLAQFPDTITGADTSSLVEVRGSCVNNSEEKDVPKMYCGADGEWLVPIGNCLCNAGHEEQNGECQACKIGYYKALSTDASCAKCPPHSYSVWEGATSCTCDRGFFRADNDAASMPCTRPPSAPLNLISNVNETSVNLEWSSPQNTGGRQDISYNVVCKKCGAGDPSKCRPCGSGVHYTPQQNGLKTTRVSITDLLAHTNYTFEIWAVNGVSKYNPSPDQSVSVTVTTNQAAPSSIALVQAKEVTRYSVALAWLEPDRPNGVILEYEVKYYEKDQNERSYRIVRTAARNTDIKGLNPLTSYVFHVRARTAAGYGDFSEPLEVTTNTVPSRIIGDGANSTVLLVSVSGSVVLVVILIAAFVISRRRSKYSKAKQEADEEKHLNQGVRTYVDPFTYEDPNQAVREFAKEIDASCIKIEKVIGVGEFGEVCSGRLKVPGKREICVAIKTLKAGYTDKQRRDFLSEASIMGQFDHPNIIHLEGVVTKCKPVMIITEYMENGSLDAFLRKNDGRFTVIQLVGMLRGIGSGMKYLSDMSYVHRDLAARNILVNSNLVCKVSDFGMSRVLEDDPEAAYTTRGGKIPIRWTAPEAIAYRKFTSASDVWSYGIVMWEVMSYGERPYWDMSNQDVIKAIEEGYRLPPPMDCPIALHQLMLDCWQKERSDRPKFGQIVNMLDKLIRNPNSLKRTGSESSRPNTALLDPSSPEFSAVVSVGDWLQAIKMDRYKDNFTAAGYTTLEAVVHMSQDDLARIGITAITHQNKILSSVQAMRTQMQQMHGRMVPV
For orientation: inhibition means the drop in the measured response relative to a control, in per cent. For the molecule `O=c1oc2ccccc2c(O)c1/C=N/c1ccccn1`, the inhibition was -4.8%. For `Oc1c(/C=N/c2ncn[nH]2)ccc2ccccc12` the value was -0.6%; for `Cc1ccc(CNC(=O)C2CCCCC2C(=O)O)cc1` (stereo not drawn), -8.9%; for `COc1cc(C(=O)Nc2c(-c3ccccc3)c3cc(Br)ccc3[nH]c2=O)cc(OC)c1OC`, -0.5% [this sample at 5 µg/mL]. With `COc1ccc(OC)c(NC(=O)Cn2c(-c3ccc(Cl)cc3)noc2=O)c1`, the inhibition is -3.5%. As for `CCCC(=O)N1CCN(c2ccc(NC(=O)c3ccccc3)cc2)CC1`, the figure is -0.5%; as for `COc1ccc(NC(=O)CN2C(=O)C(C)Oc3ccccc32)cc1` (stereo not drawn), -3%. As for `O=CNCCCc1nc2ccccc2n1Cc1ccccc1`, the figure is 7.7%; as for `CCn1c2ccccc2c2nc3cc(S(=O)(=O)N4CCOCC4)ccc3nc21`, 32.3%; as for `O=[N+]([O-])c1cccc(S(=O)(=O)N2CCOCC2)c1`, 2.9% [this sample at 5 µg/mL].

In the case of `COc1ccc(CCNC(=O)c2ccc3nc(-c4ccco4)c(-c4ccco4)nc3c2)cc1OC`, the inhibition was 24.1%. As to `O=C(NCc1ccccc1)c1ccc2nccnc2c1`, the inhibition was -12.5%. As for `O=C(NC1CCCC1)c1ccc2nc(-c3ccco3)c(-c3ccco3)nc2c1`, the figure is 18.8%. As to `O=C(NCc1ccccc1)c1cccc(NC(=O)c2ccco2)c1`, the inhibition is -2.1%. For the molecule `CCOC(=O)N1CCC(NC(=O)c2cc(C)c3c(C)nn(-c4ccccc4)c3n2)CC1`, the inhibition is -3.2%.

Consider `COc1c(Cl)cc(C(=O)Nc2cccc3ccccc23)cc1Cl`, for which the inhibition was -13.9% [this sample at 5 µg/mL]. Turning to `CCc1nc(SCc2nc3ccccc3[nH]2)c2oc3ccccc3c2n1`, the inhibition was 12.7%. Consider `Cc1sc(NC(=O)CN(C)C2CCCCC2)nc1-c1ccc2c(c1)CCN2S(=O)(=O)c1ccccc1`, for which the inhibition is -7%. For `O=C(Cc1ccc(F)cc1)Nc1ccccc1Br` the value was -10% [this sample at 5 µg/mL].

With `CCOC(=O)c1c(C)oc2ccc(OC(=O)c3ccccc3OC)cc12`, the inhibition is -1% [this sample at 5 µg/mL]. As for `CCOC(=O)c1cc(OC(=O)c2ccccc2)n(-c2ccccc2)n1`, the figure is 0.3%; as for `Cc1onc(-c2ccccc2Cl)c1C(=O)Nc1ccccc1N1CCOCC1`, 4%. As for `Cc1nn(-c2ccc(Cl)cc2)c2sc(C(=O)N3CCN(C(=O)c4ccco4)CC3)cc12`, the figure is -24.1%.

On to `CCCCc1nnc(SCc2ccc(OCC)cc2)n1N`, for which the inhibition is -2.2%. Take `COc1cc2[nH]c3c(N4CCC(C(N)=O)CC4)ncnc3c2cc1OC`: the inhibition was -14.4%. As to `CSc1nc(N(C)CCO)c2sc3nc(-c4ccco4)c4c(c3c2n1)CCC4`, the inhibition was 46.9%.

With `CCSc1ncnc2c1sc1nc(-c3ccco3)c3c(c12)CC(C)(C)OC3`, the inhibition was -1.2%. As for `CSc1nc(NCc2ccco2)c2sc3nc(C(C)C)c4c(c3c2n1)CC(C)(C)OC4`, the figure is -8.5%; as for `CSc1nc(N2CCN(CCO)CC2)c2sc3nc(-c4ccco4)c4c(c3c2n1)CCC4`, -2.2%.

`COC(=O)c1c(C)oc2ccc(OCc3ccccc3Br)cc12`: the inhibition is -1.2% [this sample at 5 µg/mL]. As for `CC1CCN(c2cc(N3CCOCC3)c([N+](=O)[O-])cc2F)CC1`, the figure is 17.1%; as for `CCCCCn1c2nc3ccccc3nc2c2c(=O)n(CC(C)C)cnc21`, -9.1%. As to `CCCCn1c2nc3ccccc3nc2c2c(=O)n(C(C)CC)cnc21` (stereo not drawn), the inhibition is 0.6%. In the case of `CCCn1cnc2c(c1=O)c1nc3ccccc3nc1n2CCc1ccccc1`, the inhibition was -9.5%. Turning to `Cn1nc(-c2ccccc2)c2nc3ccccc3nc21`, the inhibition was 45.4%. Take `CCCCCn1c(N)c(C#N)c2nc3ccccc3nc21`: the inhibition was 0.7%. For `c1ccc(-c2nc(-n3nc4ccccc4n3)nc3ccccc23)cc1` the value was -3.4%; for `CCCn1nc(NS(=O)(=O)c2ccccc2)c2cc3ccccc3nc21`, -10.6%. As for `CCCCn1c2nc3ccccc3nc2c2c(=O)n(CCC)cnc21`, the figure is -2.2%; as for `COc1cc(NC(=O)c2cnn3c2NC(c2ccc(Br)cc2)CC3C(F)(F)F)cc(OC)c1OC` (stereo not drawn), -4.6% [this sample at 5 µg/mL].

As for `COc1ccc(-c2c(C(C)=O)c(C)nc3sc4c(c23)NC(c2ccccc2)NC4=O)cc1` (stereo not drawn), the inhibition is -23.5%. For `CC1(C)CC(=O)C2=C(C1)N(Cc1ccco1)C(=O)NC2(C(F)(F)F)C(F)(F)F` the value was -8.1%; for `Oc1ccc(N2CCN(c3ncnc4sc5c(c34)CCC5)CC2)cc1`, -17.1%; for `COc1ccccc1CNC(=O)c1oc2ccc(S(=O)(=O)N3CCCC3)cc2c1C`, 2.1%. As to `Cc1[nH]n(CCC#N)c(=O)c1CC(=O)N1CCN(c2ccccc2)CC1`, the inhibition was -10.6%. For `O=C(Nc1ccc2nn(-c3ccccc3)nc2c1)c1ccc(Cl)c([N+](=O)[O-])c1` the value was -18.3% [this sample at 5 µg/mL]; for `CCOC(=O)C(C)(C)C(=O)C(C)(C)C(O)c1ccccn1` (stereo not drawn), -7.7%; for `CC(C)Cn1c(N)c(C(=O)CSc2nnnn2C)c(=O)n(C)c1=O`, -12%. In the case of `Cc1ccc(S(=O)(=O)NCCn2c(C)cc3ccccc32)cc1`, the inhibition is 13.5%. As for `Cc1cc2ccccc2n1CCNC(=O)C1CCCC1`, the figure is 0.5%. For `CCOc1ccc(NS(=O)(=O)c2ccc(OC)c(C)c2)cc1` the value was -20.6%; for `O=C(Nc1nc(-c2ccccc2)c(-c2ccccc2)s1)c1ccc(S(=O)(=O)N2CCCC2)cc1`, 8.7% [this sample at 5 µg/mL].

On to `Cc1ocnc1C(=O)Nc1ccc(Cl)cc1`, for which the inhibition is -10.1%.

For the molecule `CC(=O)C12c3ccccc3C(c3ccccc31)C1C(=O)NC(=O)C12` (stereo not drawn), the inhibition was -14.2% [this sample at 5 µg/mL]. As to `CCOc1ccc(N(CC(=O)Nc2ccc(Br)cc2)S(=O)(=O)c2ccc(SC)cc2)cc1`, the inhibition was -3.8% [this sample at 5 µg/mL].

For the molecule `Cc1cc(C)n2nc(SC3CCCCN(C(=O)c4ccc(F)cc4)C3=O)nc2n1` (stereo not drawn), the inhibition was -9.7%. Turning to `Cc1nn2cc(-c3ccccc3)nc2s1`, the inhibition was -24.1%.

Take `c1ccc(-c2cn3nc4c(nc3n2)CCCC4)cc1`: the inhibition was 5.2%. As for `Cc1cc(=O)[nH]c(SCCOc2ccccc2C)n1`, the figure is -0.8% [this sample at 5 µg/mL].

Take `CC1CC(C)CN(C(=O)CSc2nnc(-c3ccc(F)cc3)o2)C1` (stereo not drawn): the inhibition is 8.1%.

`Cc1ccc(NC(=O)/C(=C\c2ccc([N+](=O)[O-])cc2)NC(=O)c2ccccc2)cc1`: the inhibition was -12.9%. As for `Cc1ccc(C(=O)N/C(=C\c2ccc([N+](=O)[O-])cc2)C(=O)NCCc2ccccc2)cc1`, the figure is 1.8%. For `COc1ccc(NC(=O)/C=C/c2ccccc2Cl)c([N+](=O)[O-])c1` the value was -10.9% [this sample at 5 µg/mL]. As for `CC1=N/C(=C\c2ccc([N+](=O)[O-])cc2)C(=O)N1c1ccc(Cl)cc1`, the figure is 22.2%; as for `CC1=N/C(=C\c2ccc([N+](=O)[O-])cc2)C(=O)N1c1ccc(Br)c(C)c1`, 40.9%; as for `O=C(COc1ccccc1)Nc1ccc(S(=O)(=O)N2CCOCC2)cc1`, 5.4%.

On to `C=C(C)Cn1c(COc2ccccc2)nnc1SCC(=O)O`, for which the inhibition was 1.1%. As for `O=C(/C(=C/c1ccccc1[N+](=O)[O-])c1nc2ccccc2[nH]1)c1ccccc1`, the figure is 9% [this sample at 5 µg/mL]; as for `CCOC(=O)c1cc(-c2ccc(C=C3C(=O)N(C)C(=O)N(C)C3=O)o2)ccc1Cl`, 11% [this sample at 5 µg/mL]; as for `CN1C(=O)C(=Cc2ccc(-c3ccc(Cl)c(C(=O)O)c3)o2)C(=O)N(C)C1=O`, 12.8% [this sample at 5 µg/mL]. For `O=C1NC(=O)N(c2ccc(Cl)cc2)C(=O)/C1=C/c1ccc(-c2ccc(Cl)c(C(=O)O)c2)o1` the value was -6.4% [this sample at 5 µg/mL]; for `Cc1ccc(N2C(=O)/C(=C\c3ccc(-c4ccc(Cl)c(C(=O)O)c4)o3)C(=O)NC2=S)cc1`, -13.7% [this sample at 5 µg/mL].

With `COc1ccc(/C=C/C(=O)Nc2cccc([N+](=O)[O-])c2)cc1Br`, the inhibition was 1.9% [this sample at 5 µg/mL]. For `COC(=O)c1cccc(NC(=O)COC(=O)CSc2nc(C)cc(C)n2)c1`, the inhibition was -9.9%. As for `Cn1c(SCCOc2ccc(Cl)cc2)nnc1-c1ccncc1`, the figure is 13%. As for `Cc1ccc(CNc2oc(C)nc2C#N)cc1`, the figure is -0.9%; as for `O=C(NCCOc1ccccc1F)c1cccc2ccccc12`, -0.6% [this sample at 5 µg/mL]. Regarding `COC(=O)c1ccc(Cn2cnc3c(cnn3-c3ccc(F)cc3)c2=O)o1`, the inhibition was 9.4%. Regarding `Cc1ccc(/C=C/C2=Cc3c(sc(NC(=O)CSc4n[nH]c(N)n4)c3C#N)C(C)(C)C2)o1`, the inhibition was 44.8%. For `Cc1ccc(OCc2nnc(SCC(=O)Nc3sc(C)c(C)c3C#N)n2C)cc1` the value was -5.2%; for `CCOc1ccc(NC(=O)CSc2nc(C)c3c(c2C#N)CCCC3)cc1`, -14.6%; for `Cc1sc(NC(=O)CSc2nnc(C)c(=O)[nH]2)c(C#N)c1C`, -25.1%. For `COc1cc(C2N(c3ccc(Cl)c(Cl)c3)C(=O)C3CCCN32)cc(OC)c1OC` (stereo not drawn) the value was -1.5%.
